Results taken from PubChem BioAssay (NCATS).
Inconclusive results are not listed. Where a call stands in place of a potency, no number is given. Active and inactive are the calls of the source. Calls follow the shape of the dose curve; as a rule, active = well fitted curve in the direction sought with a large enough effect; inconclusive = small, poorly fitted or top-dose-only effect, or another doubt; inactive = no such curve, though single readings can be large; an effect the other way counts as inactive or inconclusive.

Key:
[1] = qHTS for Inhibitors of Plasmodium falciparum (DD2) proliferation (AID 504314); also: potency is read from the fitted curve at half-maximal effect
In short: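 Normalization used 0.29 uM artemisinin as full inhibition and DMSO as baseline. Parasitized erythrocytes were exposed to compounds for 72 h (37C, 5% CO2), then lysed with saponin/Triton buffer containing SYBR Green I.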

[2] = qHTS for Inhibitors of Plasmodium falciparum (GB4) proliferation (AID 504315); also: nearly all actives have a fitted effect of over 50% in size; also: potency is read from the fitted curve at half-maximal effect
In short: (§1)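 Parasite growth measured as SYBR Green DNA fluorescence (ex 485, em 535 nm) after overnight lysis following 72 h culture at 37 °C, 0.3% parasitemia, 2.5% hematocrit. Values normalized against DMSO and 0.29 uM artemisinin controls, with plate-stack correction.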

[3] = S16 Schwann cell PMP22 intronic element firefly luciferase assay (AID 624032); also: nearly all actives have a fitted effect of over 30% in size; also: potency is read from the fitted curve at half-maximal effect
In short: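 Rat S16 Schwann cells stably carrying a PMP22 intronic element-driven Fluc reporter were seeded overnight, then exposed to compounds for 24 h at 37 °C. Luminescence was normalized to PTC124 (positive control) and DMSO (0% activity).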

GB4 = test: qHTS profiling for inhibitors of Plasmodium falciparum proliferation (AID 504749); also: nearly all actives have a fitted effect of over 60% in size; also: potency is read from the fitted curve at half-maximal effect; details: P. falciparum in erythrocytes, SYBR Green DNA, 72 h; series mostly up to 28.7 µM
In short: (§2)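 Quantitative HTS: compounds pinned into medium, infected erythrocytes added (0.3% parasitemia, 2.5% hematocrit), 72 h culture at 37 C under 5% CO2. Saponin/Triton lysis with SYBR Green I, overnight RT, then fluorescence read.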

ICS = test: as above; details: P. falciparum in erythrocytes, SYBR Green DNA, 72 h; series mostly up to 28.7 µM
In short: as §2

PC26 = test: as above; details: P. falciparum in erythrocytes, SYBR Green DNA, 72 h; series mostly up to 28.7 µM
In short: as §2

W2 = test: as above; details: P. falciparum in erythrocytes, SYBR Green DNA, 72 h; series mostly up to 28.7 µM
In short: as §2

[4] = qHTS for Inhibitors of Plasmodium falciparum (7G8) proliferation (AID 504316); also: nearly all actives have a fitted effect of over 65% in size; also: potency is read from the fitted curve at half-maximal effect
In short: as §1

[5] = qHTS for Inhibitors of Plasmodium falciparum (HB3) proliferation (AID 504318); also: nearly all actives have a fitted effect of over 60% in size
In short: as §1

[6] = qHTS for Inhibitors of Plasmodium falciparum (CP250) proliferation (AID 504320)
In short: as §1

## CC#CCN1c2ccccc2[C@]23C[C@@H](C(=O)OC)N(S(=O)(=O)c4ccc(C(F)(F)F)cc4)C2=NC(C(=O)OC)=C(C(=O)OC)[C@H]13
[1]
  Potency: inactive
[2]
  Potency: 1900 nM (active)

## Cc1cncc(C(=O)O)[n+]1[O-]
[3]
  Potency: inactive
GB4
  Potency: inactive
ICS
  Potency: inactive
PC26
  Potency: inactive
W2
  Potency: inactive

## CCC(=O)OC1C(N(C)C)CC(C)O[C@H]1O[C@H]1[C@H](C)[C@@H](O[C@H]2CC(OC)[C@@H](O)C(C)O2)[C@H](C)C(=O)O[C@@H](CC)[C@](C)(O)[C@@H](O)[C@H](C)C(=O)[C@@H](C)C[C@]1(C)O (stereo partly drawn)
W2
  Potency: 6750 nM (active)

## C=CCN1CC(C(=O)N(CCCN(C)C)C(=O)NCC)CC2c3cccc4[nH]cc(c34)CC21 (stereo not drawn)
GB4
  Potency: 15100 nM (active)
ICS
  Potency: 12600 nM (active)
PC26
  Potency: inactive
W2
  Potency: 6010 nM (active)

## CC#CCN1c2ccccc2[C@]23C[C@@H](C(=O)OC)N(S(=O)(=O)c4cccs4)C2=NC(C(=O)OC)=C(C(=O)OC)[C@H]13
[1]
  Potency: inactive
[2]
  Potency: inactive

## COC(=O)C1=C(C(=O)OC)[C@@H]2Nc3ccccc3[C@@]23C[C@@H](C(=O)OC)N(C(=O)CC(C)C)C3=N1
[1]
  Potency: inactive

## CC#CCN1c2ccccc2[C@]23C[C@@H](C(=O)OC)N(S(=O)(=O)c4ccc5c(c4)OCCN5C)C2=NC(C(=O)OC)=C(C(=O)OC)[C@H]13
[1]
  Potency: inactive

## COC(=O)C1=C(C(=O)OC)[C@@H]2N(C)c3ccc(OC)cc3[C@@]23C[C@@H](C(=O)OC)N(C(=O)c2ccc(Br)cc2)C3=N1
[1]
  Potency: inactive
[2]
  Potency: inactive

## COc1ccc(-c2nc3c(c4c2C[C@H](c2ccccc2)OC4)CN(C(=O)C2CCCCC2)CC3)c(C)c1
[1]
  Potency: inactive

## C=CCN1c2ccccc2[C@]23C[C@@H](C(=O)OC)N(S(=O)(=O)c4ccc([N+](=O)[O-])cc4)C2=NC(C(=O)OC)=C(C(=O)OC)[C@H]13
[1]
  Potency: inactive
[2]
  Potency: 1510 nM (active)

## COC(=O)C1=C(C(=O)OC)[C@@H]2Nc3ccccc3[C@@]23C[C@@H](C(=O)OC)N(S(=O)(=O)c2ccc([N+](=O)[O-])cc2)C3=N1
[1]
  Potency: inactive

## C[C@H]1Cc2c(-c3ccccc3)nc3c(c2CO1)CN(S(=O)(=O)c1ccc(C#N)cc1)CC3
[1]
  Potency: inactive
[2]
  Potency: inactive
[4]
  Potency: inactive

## CC#CCN1c2ccccc2[C@]23C[C@@H](C(=O)OC)N(S(=O)(=O)c4ccc(OC)cc4)C2=NC(C(=O)OC)=C(C(=O)OC)[C@H]13
[1]
  Potency: inactive
[2]
  Potency: 2130 nM (active)

## CCCC[C@]12Cc3c(ccc4ccccc34)[C@H](O1)C1=C(O2)C(=O)c2ccccc2C1=O
[1]
  Potency: 1690 nM (active)
[2]
  Potency: 1690 nM (active)

## CC#CCN1c2ccccc2[C@]23C[C@@H](C(=O)OC)N(C(=O)C4CCC4)C2=NC(C(=O)OC)=C(C(=O)OC)[C@H]13
[1]
  Potency: inactive

## C=CCN1c2ccccc2[C@]23C[C@@H](C(=O)OC)N(S(=O)(=O)c4ccc(C(F)(F)F)cc4)C2=NC(C(=O)OC)=C(C(=O)OC)[C@H]13
[1]
  Potency: inactive

## C=C1CCC(O)C/C1=C/C=C1\CCC[C@]2(C)[C@@H]([C@H](C)/C=C/[C@H](C)C(C)C)CC[C@@H]12 (stereo partly drawn)
[3]
  Potency: 36100 nM (active)
PC26
  Potency: inactive

## COC(=O)C1=C(C(=O)OC)[C@@H]2N(C)c3ccccc3[C@@]23C[C@@H](C(=O)OC)N(S(=O)(=O)c2ccc(C(F)(F)F)cc2)C3=N1
[1]
  Potency: inactive
[2]
  Potency: 2130 nM (active)

## C[C@H]1Cc2c(COc3ccccc3)nc3c(c2CO1)CN(C(=O)c1ccco1)CC3
[1]
  Potency: inactive

## COC/C=C/C1=CC2=CC(=O)C(C)(OC(=O)c3cnc4ccccc4n3)C(=O)C2=CN1CCCOC(C)C (stereo not drawn)
[1]
  Potency: inactive
[2]
  Potency: inactive

## COC(=O)CCC(=O)OC1(C)C(=O)C=C2C=C(C3CC3)N(CC(C)C)C=C2C1=O (stereo not drawn)
[1]
  Potency: inactive
[2]
  Potency: inactive
[4]
  Potency: 1510 nM (active)
[5]
  Potency: inactive
[6]
  Potency: inactive

## CC1(OC(=O)c2cnc3ccccc3n2)C(=O)C=C2C=C3CCCN3C=C2C1=O (stereo not drawn)
[1]
  Potency: inactive
[2]
  Potency: inactive
[4]
  Potency: inactive
[5]
  Potency: inactive
[6]
  Potency: inactive
